# Bioassay records: PubChem BioAssay, National Center for Advancing Translational Sciences (NCATS)
# HP1b chromo inh = HTS for Inhibitors of HP1-beta Chromodomain Interactions with Methylated Histone Tails. AlphaScreen HP1-beta / biotin-H3K9me3 peptide binding. Potency, µM (doses to about 114 µM), inactives show at the top dose activity change, negative = inhibition, hits mostly inhibitors. hit rate 0.56% among 390,000; also: nearly all actives have a fitted effect of over 70% in size
#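 Compound inhibition of the preformed complex between 50 nM HP1-beta and 50 nM biotinylated H3K9me3 peptide was read by AlphaScreen. Buffer was PBS pH 7.4 with 0.01% Tween-20. Incubations ran 30 min at room temperature, with 10 ug/mL donor/acceptor beads.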
# TDP1 inh = qHTS Assay for Inhibitors of Tyrosyl-DNA Phosphodiesterase (TDP1); Tyrosyl-DNA phosphodiesterase 1 (Homo sapiens), Q9NUW8; hit rate 0.28% among 350,000; Potency, µM (top dose mostly 130 µM), for the others: top-dose activity change, negative = inhibition, most hits filed as inhibitors; recombinant TDP1, AlphaScreen DNA substrate cleavage; AID 485290, 2010; also: % is scaled to controls: 0 for no effect and ±100 for the full control effect; nearly all actives have a fitted effect of over 40% in size
#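 Recombinant human Tdp1 (E. coli-expressed, 1 nM final) preincubated with compounds 15 min at room temperature, then 5'-biotin/3'-phosphotyrosine-FITC DNA substrate (15 nM final) added for 5 min. AlphaScreen beads (10 ug/ml final) added 10 min; cleavage lowers signal.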
# G9a block = qHTS Assay for Inhibitors of Histone Lysine Methyltransferase G9a. G9a H3K9 monomethylation, AlphaScreen, 2 h. Potency, µM (highest dose often 102 µM), inactives show at the top dose activity, negative = inhibition, usual class: inhibitors. hit rate 8.8% among 350,000; also: % is scaled to controls: 0 for no effect and ±100 for the full control effect; nearly all actives have a fitted effect of over 75% in size
#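 Methyltransferase reactions run at room temperature for 2 h (20 nM enzyme, 500 nM biotin-H3K9 peptide, 20 uM SAM) after a 15 min compound preincubation; product detected by AlphaScreen beads and anti-H3K9me1 antibody.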
# Sfp inh = qHTS Assay for Inhibitors of Bacillus subtilis Sfp phosphopantetheinyl transferase (PPTase) | Potency, µM, inactives show largest response in the series, negative = inhibition, most hits filed as inhibitors | 4'-phosphopantetheinyl transferase ffp (Bacillus subtilis), Q9F4F7 | Biochemical Sfp PPTase activity, qHTS | hit rate 3.5% among 310,000;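 also: the enzyme is Sfp with the accession as filed and its product quenches rhodamine fluorescence; 0% = enzyme reaction without inhibitor and -100% = no enzyme wells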
#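 Compounds were incubated with enzyme (final 15 nM) for 15 min at room temperature before substrate addition started the reaction. Fluorescence at 525 nm excitation, 598 nm emission was recorded immediately and after 30 minutes.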
# JMJD2A Tudor = qHTS Assay for Inhibitors of JMJD2A-Tudor Domain. Lysine-specific demethylase 4A (Homo sapiens), O75164. AlphaScreen JMJD2A-Tudor / H3K4me3 peptide binding. Potency, µM (doses to about 114 µM), for the others: top-dose activity change, negative = inhibition, usual class: inhibitors. hit rate 4.4% among 390,000; also: % is scaled to controls: 0 for no effect and ±100 for the full control effect; nearly all actives have a fitted effect of over 50% in size
# BAZ2B block = qHTS Assay for Inhibitors of BAZ2B; Bromodomain adjacent to zinc finger domain protein 2B (Homo sapiens), Q9UIF8; AlphaScreen BAZ2B-H3K14Ac peptide displacement; Potency, µM (titrated, usually from 114 µM), for the others: at the highest dose activity change, negative = inhibition, usual class: inhibitors; hit rate 4.4% among 360,000; also: % is scaled to controls: 0 for no effect and ±100 for the full control effect; nearly all actives have a fitted effect of over 60% in size
#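 In this displacement format the biotinylated H3(5-23) peptide acetylated at Lys14 serves as ligand at 50 nM, with BAZ2B at 50 nM in PBS pH 7.4 containing 0.01% Tween-20. Donor and acceptor beads are 10 ug/mL final.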
# * hit, by the source's call; ? = inconclusive; / = no result given; [ ] = another dose, or the depositor's remark. Sampled rows, rich in hits. Any-hit rate of the full collection: about 12%. Calls follow the shape of the dose curve; as a rule, active = well fitted curve in the direction sought with a large enough effect; inconclusive = small, poorly fitted or top-dose-only effect, or another doubt; inactive = no such curve, though single readings can be large; an effect the other way counts as inactive or inconclusive. Potency is read from the fitted curve at half-maximal effect.
SMILES,HP1b chromo inh,TDP1 inh,G9a block,Sfp inh,JMJD2A Tudor,BAZ2B block
O=C(CNc1cc(S(=O)(=O)N2CCOCC2)ccc1N1CCCC1)N1CCc2ccccc21,-11%,7%,35µM*,5%,?,?
O=C(Nc1ccc(Br)cc1)C(c1ccccc1)c1ccccc1,31%,5%,5%,10%,-3%,0%
CCOc1cc(/C=C2/N=C(C)C(C(=O)OC)=C2O)ccc1O,6%,3%,45µM*,-4%,-13%,-10%
Cc1nnc(SCC(=O)NCC(=O)Nc2ccc(F)c(F)c2F)n1N,7%,1%,/,/,-17%,/
CC(=O)N1CCN(C(=S)NC(=O)c2ccc(S(=O)(=O)N3CCOCC3)cc2)CC1,-27%,3%,?,?,50µM*,50µM*
CCCc1cc(N2CCN(C(=O)c3ccco3)CC2)n2c(nc3ccccc32)c1C#N,55%,-5%,16µM*,56µM*,-6%,17%
COc1ccc(C(=O)/C=C/c2cn(CC(O)CN3CCOCC3)c3ccccc23)cc1 (centres undefined),-3%,4%,45µM*,-22%,-24%,?
CN(C)CCCN(C(=O)c1cccs1)c1nc2cc3c(cc2s1)OCO3,30%,6%,?,-2%,-19%,-38%
O=Cc1ccc2cccnc2n1,44%,8%,40µM*,16µM*,?,-8%
CC(C)(C)N1CCC1C(N)=O (centres undefined),/,-1%,/,1%,/,-3%
CCNC(=S)/N=C(/Nc1ccc(OC)cc1)Nc1nc(C)cc(C)n1,25%,-5%,-44%,3.2µM*,-6%,8%
CC(=O)Nc1ccc(OC(F)(F)C(F)F)c(NC(C)=O)c1,8%,3%,-9%,22%,-12%,?
O=C(OCC(=O)N1CCCC1)c1ccccc1OCc1ccccc1,51%,6%,-35%,13%,15%,4%
O=C(CNCc1ccccc1Cl)NCc1ccco1,22µM*,11%,-138%[59 µM],?,-99%,20µM*
COc1ccc(-n2c(Cc3cccn3C)nnc2SCC(=O)Nc2cccc(C)c2C)cc1,15%,3%,45µM*,-10%,?,?
Cc1c(NC(=O)c2csc3c2CCCC3)c(=O)n(-c2ccccc2)n1C,-4%,7%,-13%[59 µM],16%,-9%,-1%
O=c1c2ccccc2nc2c3ccccc3c(NCc3ccccn3)nn12,43%,6%,32µM*,4%,?,50µM*
CCCn1cnc2c(N)c(C)c(C)cc21,16%,6%,1.8µM*,7%,-21%,3%
Cc1ccc(NC(=S)NC(=O)c2cncc(Br)c2)c(C)c1,49%,/,/,/,-11%,/
COc1ccccc1NC(=O)C1CCN(S(=O)(=O)c2ccc3[nH]c4c(c3c2)CCCCC4)CC1,37%,8%,3.5µM*,/,-30%,-11%
COCC(=O)Nc1ccc(Nc2ccccc2)cc1,-7%,11%,?,71µM*,-24%,40µM*
COc1cc(OC)c(OC)cc1/C=N/n1c(C)nc2ccccc2c1=O,14%,/,14%,20%,-18%,5%
Cc1c(O)ccc(-c2[nH]ncc2-c2nc3ccccc3s2)c1O,35%,7%,12%[12.7 µM],-3%,?,-29%
Cc1ccc(C(=O)/C=C/c2cn(CC(O)CN3CCc4ccccc43)c3ccccc23)cc1 (centres undefined),-21%,8%,13µM*,/,25µM*,?
